The nature of test [1]: small molecules captured by biotinylated probe aFSTL3 – biochemical, small-molecule microarray, fluorescence 635/667, stem cell growth factor project, primary screen (AID 1064).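 Note: measures binding of the biotinylated anti-FSTL3 antibody to printed compounds.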 Particulars: higher = more signal.
A short description of test [2]: binders from COS7 lysate, DM2A8 probe, primary screen, torsin A project, cell lysate, small-molecule microarray, fluorescence 635/667 (AID 1065). Conditions: higher = more signal, COS7 lysate expressing mutant human TOR1A.
Test [3] in a line: small molecules captured by biotinylated probe aFGF2 – biochemical, small-molecule microarray, fluorescence 635/667, stem cell growth factor project, primary screen (AID 1067).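 Note: measures binding of biotinylated aFGF2 protein to printed compounds on slides; z-score merges feature fluorescence and signal-to-noise across triplicate slides.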 Particulars: higher = more signal.
Test [4] can be described thus: small molecules captured by biotinylated probe aFGF10 – biochemical, small-molecule microarray, fluorescence 635/667, stem cell growth factor project, primary screen (AID 1071).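 Note: score merges 667 nm spot intensity and signal to noise from triplicate slides.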 Particulars: higher = more signal.
Test [5] concerns the target Neurogenic locus notch homolog protein 2 (Homo sapiens) (UniProt Q04721). As to the kind of experiment: small molecules binding Notch2 protein – biochemical, small-molecule microarray, 635 nm fluorescence, stem cell growth factors, primary screen (AID 1073). Conditions: higher = more signal.
Test [6] has as its target Pro-neuregulin-1, membrane-bound isoform (Homo sapiens) (UniProt Q02297). As to the kind of experiment: small molecules binding neuregulin-1 protein – biochemical, small-molecule microarray, fluorescence 635/667, psychiatric disease protein project, primary screen (AID 1075).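 Note: score combines 667 nm spot fluorescence with signal to noise.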 Particulars: NRG1 binding, 635 nm fluorescence, higher = more signal.
Test [7] deals with Neuregulin-1 EGF-like domain. As to the kind of experiment: small molecules binding NRG1 EGF domain – biochemical, small-molecule microarray, 635 nm fluorescence, primary screen (AID 1081).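 Note: binding of the protein to compounds printed on small-molecule microarray slides.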 Particulars: higher = more signal.
Test [8] in a line: FRG1 expression reporter modulators in myotubes – cell-based, C2C12 myotubes, firefly/Renilla luciferase, luminescence, FRG1 inhibition for FSHD, primary screen (AID 1084). Conditions: FRG1 promoter luciferase, higher = more signal, called active from +8 up or from −8 down.
Test [9] in a line: small molecules captured by biotinylated probe aFST – biochemical, small-molecule microarray, fluorescence 635/667, stem cell growth factor project, primary screen (AID 1086).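 Note: score merges 667 nm fluorescence with signal-to-noise of each printed compound spot.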 Particulars: higher = more signal.
The nature of test [10]: binders of probe aHhip on microarray, primary screen, stem cell growth factor project, biochemical, small-molecule microarray, fluorescence 635/667 (AID 1087).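 Note: score merges spot fluorescence at 667nm with spot signal to noise ratio.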 Conditions: higher = more signal.
Test [11] concerns PRMT1 (protein arginine N-methyltransferase 1). As to the kind of experiment: small molecules binding arginine methyltransferase PRMT1 – biochemical, small-molecule microarray, 635 nm fluorescence, primary screen (AID 1088).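 Note: binding of Prmt1 protein to compounds spotted on small-molecule microarray slides.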 Particulars: higher = more signal.
The nature of test [12]: growth effects on S. cerevisiae YJM789 – YJM789 clinical isolate, OD600, 24 h, basal, primary screen (AID 1089).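 Note: growth of clinical yeast isolate S. cerevisiae YJM 789 seeded 1000 cells per well; test concentration not given here.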 Particulars: higher = more signal, called active from +8 up or from −8 down.
Test [13] in a line: S. pombe growth modifiers, basal conditions – strain 972, OD600, 24 h, no modulator, primary screen (AID 1090).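 Note: basal condition with compound alone and no growth modifier present; test concentration not given here.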 Particulars: S. pombe 972 growth, higher = more signal, called active from +8 up or from −8 down.
A short description of test [14]: budding yeast growth modifiers under rapamycin – strain BY4716, OD600, 96 h, primary screen (AID 1091). Note: test concentration not given here. Conditions: S. cerevisiae BY4716 + rapamycin, higher = more signal, called active from +8 up or from −8 down.
In test [15] the target is Torsin-1A-interacting protein 2 (Homo sapiens) (UniProt Q8NFQ8). The test can be described thus: small molecules binding lysate-expressed LULL1 – cell lysate, human LULL1 lysate, 635/667 nm fluorescence, primary screen (AID 1092).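 Note: probe is lysate of COS7 cells overexpressing human LULL1; score merges per-feature 667 nm fluorescence with signal-to-noise.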 Particulars: small-molecule microarray, hLULL1 lysate binding, 635 nm fluorescence; higher = more signal.
The nature of test [16]: optical density change of DRC41 E. coli – strain DRC41, OD650, 24 h, E. coli filamentation project, primary screen (AID 1093).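 Note: MC1000 strain lacking acrAB efflux and sulA so SOS filamentation is blocked; test concentration not given here.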 Particulars: E. coli DRC41 growth, higher = more signal, called active from +8 up or from −8 down.
The nature of test [17]: probe aLefty2 binding to arrayed compounds – biochemical, biotinylated probe, 635/667 nm fluorescence, primary screen (AID 1094).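 Note: score merges spot fluorescence near 667 nm with spot signal-to-noise ratio.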 Particulars: small-molecule microarray, higher = more signal.
In test [18] the test system is Noggin (protein binding on small-molecule microarray). As to the kind of experiment: small molecules binding Noggin protein – biochemical, 635/667 nm fluorescence, primary screen (AID 1095).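 Note: score merges 667 nm feature fluorescence with signal to noise over triplicate slides.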 Conditions: 635 nm fluorescence, higher = more signal.
Test [19] addresses Neurogenic locus notch homolog protein 3 (Homo sapiens) (UniProt Q9UM47). As to the kind of experiment: small molecules binding NOTCH3 protein – biochemical, 635/667 nm fluorescence, primary screen (AID 1096). Particulars: small-molecule microarray, 635 nm fluorescence, higher = more signal.
The nature of test [20]: probe aEGFR binding to arrayed compounds – biochemical, biotinylated probe, 635/667 nm fluorescence, primary screen (AID 1097).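 Note: probe is a biotinylated anti-EGFR antibody binding compounds printed on slides; score combines fluorescence near 667 nm and signal to noise of each spot.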 Conditions: small-molecule microarray, higher = more signal.

Active and inactive are the calls of the source.

Drawing on PubChem BioAssay, this text covers composite z-score and z-score for six compounds.

Neurogenic locus notch homolog protein 2 (Homo sapiens), sequence (Q04721 whole entry, looked up, canonical isoform): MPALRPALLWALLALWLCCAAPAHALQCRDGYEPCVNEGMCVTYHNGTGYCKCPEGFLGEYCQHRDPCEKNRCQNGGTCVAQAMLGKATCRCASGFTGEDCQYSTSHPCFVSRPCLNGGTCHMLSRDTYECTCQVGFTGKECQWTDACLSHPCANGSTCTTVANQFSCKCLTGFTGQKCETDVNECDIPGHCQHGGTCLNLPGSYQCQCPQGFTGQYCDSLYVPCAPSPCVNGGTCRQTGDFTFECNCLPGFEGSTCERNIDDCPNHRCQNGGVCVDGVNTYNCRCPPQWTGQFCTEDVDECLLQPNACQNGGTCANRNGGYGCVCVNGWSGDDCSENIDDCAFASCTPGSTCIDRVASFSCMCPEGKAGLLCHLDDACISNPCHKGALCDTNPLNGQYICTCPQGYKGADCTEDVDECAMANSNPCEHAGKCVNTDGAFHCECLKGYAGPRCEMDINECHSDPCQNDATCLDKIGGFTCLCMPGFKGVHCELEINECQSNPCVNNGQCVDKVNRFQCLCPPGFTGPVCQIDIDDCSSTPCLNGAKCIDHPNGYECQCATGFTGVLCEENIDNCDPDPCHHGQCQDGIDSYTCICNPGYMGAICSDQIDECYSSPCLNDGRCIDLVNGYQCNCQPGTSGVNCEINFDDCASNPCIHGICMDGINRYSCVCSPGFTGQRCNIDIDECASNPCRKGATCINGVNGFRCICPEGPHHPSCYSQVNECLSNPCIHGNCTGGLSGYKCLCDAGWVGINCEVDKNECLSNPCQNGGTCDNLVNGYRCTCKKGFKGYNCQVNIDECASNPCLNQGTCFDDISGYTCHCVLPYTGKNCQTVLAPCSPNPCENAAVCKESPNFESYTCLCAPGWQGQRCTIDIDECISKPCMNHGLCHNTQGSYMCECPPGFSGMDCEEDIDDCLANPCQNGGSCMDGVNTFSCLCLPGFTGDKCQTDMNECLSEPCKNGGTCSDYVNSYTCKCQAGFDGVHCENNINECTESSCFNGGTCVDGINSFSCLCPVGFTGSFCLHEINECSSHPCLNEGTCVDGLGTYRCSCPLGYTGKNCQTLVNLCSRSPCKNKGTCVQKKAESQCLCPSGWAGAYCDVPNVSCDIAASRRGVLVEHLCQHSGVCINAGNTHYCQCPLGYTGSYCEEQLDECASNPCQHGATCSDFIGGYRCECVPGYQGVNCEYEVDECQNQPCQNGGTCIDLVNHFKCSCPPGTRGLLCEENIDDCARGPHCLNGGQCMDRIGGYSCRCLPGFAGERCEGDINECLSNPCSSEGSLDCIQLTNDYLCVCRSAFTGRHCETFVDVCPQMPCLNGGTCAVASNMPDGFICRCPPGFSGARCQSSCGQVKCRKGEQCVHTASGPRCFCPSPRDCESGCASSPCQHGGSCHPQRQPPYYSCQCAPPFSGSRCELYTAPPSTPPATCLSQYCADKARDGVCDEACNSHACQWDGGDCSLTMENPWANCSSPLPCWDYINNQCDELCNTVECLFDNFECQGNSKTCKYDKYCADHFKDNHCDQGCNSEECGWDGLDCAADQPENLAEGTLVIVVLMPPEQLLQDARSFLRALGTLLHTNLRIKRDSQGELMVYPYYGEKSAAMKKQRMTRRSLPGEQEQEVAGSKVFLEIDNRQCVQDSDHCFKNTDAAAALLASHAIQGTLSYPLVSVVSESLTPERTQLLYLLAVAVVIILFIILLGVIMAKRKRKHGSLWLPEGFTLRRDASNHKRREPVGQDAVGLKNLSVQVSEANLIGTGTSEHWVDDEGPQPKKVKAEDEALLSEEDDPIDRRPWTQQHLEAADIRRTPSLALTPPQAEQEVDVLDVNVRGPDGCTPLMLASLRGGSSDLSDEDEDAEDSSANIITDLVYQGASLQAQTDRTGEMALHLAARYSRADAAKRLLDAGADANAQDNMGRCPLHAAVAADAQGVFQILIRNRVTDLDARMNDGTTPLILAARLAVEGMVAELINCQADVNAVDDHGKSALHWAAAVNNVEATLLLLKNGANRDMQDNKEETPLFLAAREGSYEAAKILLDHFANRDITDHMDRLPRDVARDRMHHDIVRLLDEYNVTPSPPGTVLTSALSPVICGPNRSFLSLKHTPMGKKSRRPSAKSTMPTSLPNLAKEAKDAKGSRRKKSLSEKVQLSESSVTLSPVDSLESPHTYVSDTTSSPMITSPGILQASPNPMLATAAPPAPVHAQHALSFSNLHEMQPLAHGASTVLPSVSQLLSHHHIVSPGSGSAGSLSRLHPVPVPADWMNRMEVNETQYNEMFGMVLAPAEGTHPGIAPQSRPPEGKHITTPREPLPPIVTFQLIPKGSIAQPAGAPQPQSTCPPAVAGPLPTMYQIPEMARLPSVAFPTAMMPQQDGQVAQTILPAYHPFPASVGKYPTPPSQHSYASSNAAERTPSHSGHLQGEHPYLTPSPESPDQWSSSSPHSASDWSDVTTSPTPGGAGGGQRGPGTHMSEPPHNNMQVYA
Torsin-1A-interacting protein 2 (Homo sapiens), sequence (Q8NFQ8 whole entry, looked up): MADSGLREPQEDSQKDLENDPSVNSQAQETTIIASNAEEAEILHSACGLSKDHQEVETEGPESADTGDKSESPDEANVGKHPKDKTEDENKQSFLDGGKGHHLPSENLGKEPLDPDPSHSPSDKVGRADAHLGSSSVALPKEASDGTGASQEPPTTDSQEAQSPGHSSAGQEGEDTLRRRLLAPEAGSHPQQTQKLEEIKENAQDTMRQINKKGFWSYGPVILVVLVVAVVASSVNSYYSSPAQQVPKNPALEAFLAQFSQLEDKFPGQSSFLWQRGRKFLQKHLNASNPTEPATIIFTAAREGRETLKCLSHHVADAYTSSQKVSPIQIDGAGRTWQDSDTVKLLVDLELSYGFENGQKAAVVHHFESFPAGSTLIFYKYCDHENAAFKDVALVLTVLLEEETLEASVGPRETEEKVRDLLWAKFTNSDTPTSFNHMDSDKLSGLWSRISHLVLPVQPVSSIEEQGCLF
Pro-neuregulin-1, membrane-bound isoform (Homo sapiens), sequence (Q02297 whole entry, looked up, the tested form may be a part, canonical isoform): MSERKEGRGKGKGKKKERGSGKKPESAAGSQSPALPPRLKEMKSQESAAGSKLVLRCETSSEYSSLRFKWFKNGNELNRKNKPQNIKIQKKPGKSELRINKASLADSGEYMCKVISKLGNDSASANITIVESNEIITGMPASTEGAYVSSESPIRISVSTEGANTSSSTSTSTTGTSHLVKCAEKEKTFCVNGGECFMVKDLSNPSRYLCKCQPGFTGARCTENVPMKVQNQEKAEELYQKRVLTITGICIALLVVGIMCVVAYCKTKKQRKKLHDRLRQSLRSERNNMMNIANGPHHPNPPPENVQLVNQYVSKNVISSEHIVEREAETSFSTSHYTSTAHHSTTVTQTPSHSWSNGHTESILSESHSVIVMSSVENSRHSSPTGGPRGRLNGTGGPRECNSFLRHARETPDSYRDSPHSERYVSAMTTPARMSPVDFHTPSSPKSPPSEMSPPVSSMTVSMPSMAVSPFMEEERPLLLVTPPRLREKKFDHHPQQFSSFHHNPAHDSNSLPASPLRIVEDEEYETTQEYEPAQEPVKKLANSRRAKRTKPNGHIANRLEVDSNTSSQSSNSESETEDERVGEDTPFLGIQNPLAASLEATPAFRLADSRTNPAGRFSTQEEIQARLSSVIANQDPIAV

In the case of `CN(C)CCCCNC(=O)[C@H]1C[C@H]2C(=O)N[C@@H](CCCC[N+](C)(C)C)C(=O)N2[C@H]1c1ccc(O)cc1`, the composite z-score in [1] is -0.334; in [2] it was 0.755; in [3], -0.136; in [4], -0.556; in test [5], -0.661; in test [6] it was -0.506. For the same compound, the composite z-score in test [7] was 0.942; in test [9], -0.31; in test [10], -0.132; in [11], 0.366; in test [15], -0.2; in test [17], -0.0011. In addition, the composite z-score was -0.0923 in test [18], -0.529 in [19] and -0.194 in [20]. Further, the z-score in test [8] was 3.25 (inactive); in test [12], -0.838 (inactive); in [13] it was 0.0639 (inactive); in test [14], -0.682 (inactive); in [16], 0.744 (inactive).
For the compound `CCc1cccc(NC(=O)O[C@H]2[C@H](OC(=O)Nc3ccccc3)[C@H](OC(=O)Nc3ccccc3)[C@@H](OC)O[C@@H]2CO)c1`, the composite z-score is -0.0949 in [1]; 0.0776 in test [2]; 0.0457 in test [3]; 1.2 in test [4]; 1.19 in test [5]; 1.7 in test [6]. Also, the composite z-score in test [7] is 1.25; in [9], 0.766; in test [10], -0.201; in [11] it was 1.5; in [15], 3.48; in test [17], 0.0166. The composite z-score was 0.349 in test [18], 1.08 in test [19] and -0.0968 in [20]. In addition, the z-score in [8] is 2.16 (inactive); in test [12] it was 1.22 (inactive); in [13], 1.72 (inactive); in [14] it was 8.61 (active); in test [16], -0.728 (inactive).
Turning to `COC(=O)[C@@]1(Cc2ccc(F)cc2)[C@H]2c3cc(C(=O)N(C)C)n(Cc4c(CO)[nH]cc(C)c4=O)c3C[C@H]2CN1C(=O)c1ccccc1`, the composite z-score is 0.535 in [1]; -0.199 in test [2]; 0.142 in test [3]; 1.16 in [4]; 1.42 in test [5]; 2.1 in [6]. Moreover, the composite z-score is 1.15 in [7]; 0.255 in test [9]; -0.0237 in [10]; -0.51 in test [11]; 1.63 in test [15]; 0.378 in test [17]. Also, the results for the composite z-score in test [18], in test [19] and in test [20] were -0.115, -0.032 and 0.297, respectively. Moreover, the z-score was 1.09 (inactive) in test [8]; 0.342 (inactive) in [12]; -0.392 (inactive) in test [13]; 0.796 (inactive) in [14]; -0.893 (inactive) in [16].
As for `CC=CC(O)C1C=CC2C(=O)NC(=O)C2N1Nc1ccccn1` (stereo not given), the composite z-score in test [1] is -0.293; in test [2], 0.205; in test [3] it was -0.151; in [4], 0.204; in test [5], 1.03; in test [6], 0.934. Moreover, the composite z-score in test [7] was 1.24; in test [9], 0.128; in test [10], -0.0618; in [11], 1.36; in test [15], 0.871; in test [17], 0.0261. For the same compound, the composite z-score in test [18] was 0.26; in test [19], 0.542; in [20] it was -0.257. The z-score was 0.571 (inactive) in test [8]; 0.43 (inactive) in test [12]; 1.99 (inactive) in test [13]; 0.544 (inactive) in [14]; -0.565 (inactive) in test [16].
In the case of `COc1ccc(CCNC(=O)[C@@]2(Cc3ccccc3I)c3ccccc3C(=O)N(Cc3ccccc3Cl)[C@H]2c2ccc(CO)cc2)cc1`, the composite z-score in [1] stood at 0.696; in test [2], 0.348; in test [3], 0.189; in test [4] it was 0.0625; in [5], 0.0077; in test [6] it was 1.8. Further, the composite z-score in test [7] came to 1.22; in [9] it was 0.262; in test [10] it was 0.674; in [11], 1.46; in test [15] it was 2.35; in test [17] it was 0.23. Further, the composite z-score was -0.383 in test [18], 0.0854 in test [19] and 0.0284 in test [20]. Besides, the z-score in test [8] is -3.44 (inactive); in test [12] it was -0.372 (inactive); in test [13], -0.645 (inactive); in test [14], -0.0387 (inactive); in test [16] it was -1.3 (inactive).
Turning to `COC(=O)C(CC#Cc1ccc2c(c1)[C@]1(C(=O)N2)[C@H](c2ccc(O)cc2)N2[C@H](c3ccccc3)[C@H](c3ccccc3)OC(=O)[C@H]2[C@@H]1C(=O)N1CCCCCCC1)C(=O)OC`, the composite z-score in test [1] was 3.08; in [2], 0.716; in [3], 0.61; in [4] it was 0.156; in [5] it was 1.08; in test [6] it was 1.19. Further, the composite z-score in test [7] came out at 1.19; in test [9], 2.44; in test [10], 0.17; in test [11] it was 1.53; in test [15] it was 4.02; in [17], 1.5. Besides, the composite z-score in test [18] stood at 1.91; in [19] it was 1.14; in test [20], 0.804. Also, the z-score is -0.546 (inactive) in test [8]; -1.87 (inactive) in test [12]; -1.29 (inactive) in test [13]; -0.939 (inactive) in [14]; 0.88 (inactive) in [16].
